# Measurements published in PubChem BioAssay (EPA / NIEHS).
# Several values for one entry are separate records, joined by “and”; a condition that tells them apart may be missing. Identical values can stand only once. Activity calls are given as the source filed them. Rule for the calls: active = hit-call score of the fitted dose curve at least 0.9, where 1 is the maximum; inactive = score below 0.9.
# Read-out: Collagen I, COL1A1 (gene 1277)
# Assay: BSK_MyoF_CollagenI: BioMAP Diversity Plus: MyoF Assay for Collagen I Biomarker Activity (AID 2284238)
# Conditions: primary human lung fibroblasts
# Protocol: BSK_MyoF is a cell-based, multiplexed-readout assay that uses lung fibroblasts, […], with measurements taken at 24 hours after chemical dosing in a microplate: 96-well plate.BSK_MyoF_CollagenI is an assay component measured in the BSK_MyoF assay. It measures Collagen I antibody related to regulation of gene expression using ELISA technology.Data from the assay component BSK_MyoF_CollagenI was analyzed at the endpoint, BSK_MyoF_CollagenI, in the positive analysis fitting direction relative to DMSO as the negative control and baseline of activity. Using a type of binding reporter, gain or loss-of-signal activity can be used to understand protein changes. To generalize the intended target to other relatable targets, this assay endpoint is annotated to the 'cell adhesion molecules' intended target family, where the subfamily is 'collagen'.
# The levels of cell surface (or secreted, indicated by the prefix "s") biomarker endpoints were measured by ELISA. Overt cytotoxicity to cells in confluent adherent cultures (all systems other than the BT system) was assessed by measuring total protein levels using sulforhodamine B (SRB) staining in parallel cultures at the time of biomarker measurements, indicated as SRB endpoints. For proliferation assays for adherent cell types, individual cell types are cultured at sub-confluence and relative cell numbers quantified by SRB staining at time points optimized for each system (48 h: 3C and CASM3C systems; 72 h: BT and HDF3CGF systems; 96 h: SAg system). SRB was performed by staining cells with 0.1% SRB after fixation with 10% TCA and reading wells at 560 nm.Viability and proliferation of PBMC (T cells) was quantified by Alamar Blue reduction for the SAg and BT systems. For PBMC viability (referred to as PBMC Cytotoxicity within the assay endpoint names), cells were plated (75,000/well in a 96-well plate) and then chemical samples added for 1 h before addition of activators, SEB and TSST-1 (20 ng/mL final concentration each). Cells were incubated for 90 h. Then, Alamar Blue (20 uL/well) (Invitrogen, Cat DAL1100) was added for 6 h, and the plates were read with a fluorescence microplate reader at 546/580 nm (excitation/emission). For PBMC proliferation, cells were plated and activated as above but incubated for only 16 h prior to addition of Alamar Blue. Plates were read after 6 h.
SMILES,outcome,AC50
O=C(O)C(F)(F)OC(F)(F)C(F)(F)OC(F)(F)C(=O)O,inactive,–
CCOP(=S)(OCC)SCSc1ccc(Cl)cc1,inactive,–
O=C(O)C=CC(F)(C(F)(F)F)C(F)(F)F,inactive,–
Cc1c([N+](=O)[O-])cc2c(c1[N+](=O)[O-])C(C)(C)CC2(C)C,inactive,–
CCOP(=S)(S)OCC,inactive,–
NC(=O)C(F)(F)C(F)(F)F,inactive,–
Nc1ccc([N+](=O)[O-])cc1Cl,inactive,–
FC(F)(F)C(F)(C(F)(F)F)C(F)(F)C(F)(F)CC1CO1 (stereo not drawn),inactive,–
OCC(F)(F)OC(F)(F)C(F)(F)OC(F)(F)C(F)(F)OC(F)(F)CO,inactive,–
O=C(O)C(F)(F)OC(F)(F)C(F)(F)OC(F)(F)F,inactive,–
CCCCOCCOP(=O)(OCCOCCCC)OCCOCCCC,inactive,–
C=CC(=O)OCC(F)(F)C(F)F,–,46.7 µM (active) and 44.9 µM (active)
CCCCC(CC)COP(=O)(Oc1ccccc1)Oc1ccccc1 (stereo not drawn),–,9.47 µM (active)
C=CC(=O)OCC(CC)(COC(=O)C=C)COC(=O)C=C,–,4.69 µM (active)
CC(Cl)CN(C)C (stereo not drawn),inactive,–
c1ccc2c(c1)sc1ccccc12,inactive,–
COC(=O)C(F)(F)C(F)(F)OC(F)(C(F)(F)F)C(F)(F)OC(F)=C(F)F (stereo not drawn),inactive,–
O=C(O)C(F)(OC(F)(F)C(F)(F)C(F)(F)F)C(F)(F)F (stereo not drawn),inactive,–
CCCCC(CC)COC(=O)c1c(Br)c(Br)c(Br)c(Br)c1C(=O)OCC(CC)CCCC (stereo not drawn),inactive,–

SMILES,outcome,AC50
O=P(OCC(Br)CBr)(OCC(Br)CBr)OCC(Br)CBr (stereo not drawn),inactive,–
CCOP(=S)(OCC)SCS(=O)(=O)CC,inactive,–
CCOP(=S)(OCC)SCn1nnc2ccccc2c1=O,inactive,–
O=c1ssc(Cl)c1Cl,–,7.5 µM (active)
COP(N)(=S)OC,inactive,–
CCOP(=S)(NC(C)C)Oc1ccccc1C(=O)OC(C)C (stereo not drawn),inactive,–
Cc1ccc2c(c1N)C(=O)c1ccccc1C2=O,inactive,–
CC(O)C(F)(F)C(F)(F)F (stereo not drawn),inactive,–
O=C(O)C(F)(F)C(F)(F)C(=O)O,inactive,–
N#Cc1cc([N+](=O)[O-])ccc1N,inactive,–
CC(C)Nc1ccc(Nc2ccccc2)cc1,–,26 µM (active)
COP(=O)(O)OC,inactive,–
OCC(F)(F)OC(F)(F)C(F)(F)OC(F)(F)C(F)(F)OC(F)(F)F,–,39.9 µM (active) and 22.1 µM (active)
OCC(F)(F)OC(F)(F)C(F)(F)OC(F)(F)CO,inactive,–
N#Cc1c(-c2ccc(Cl)cc2)[nH]c(C(F)(F)F)c1Br,–,0.899 µM (active)
O=S(=O)(F)C(F)(F)C(F)(F)C(F)(F)C(F)(F)C(F)(F)C(F)(F)C(F)(F)C(F)(F)F,inactive,–
ClC(Cl)=C(c1ccc(Cl)cc1)c1ccccc1Cl,–,4.93 µM (active)
O=S1(=O)OCC2C(CO1)C1(Cl)C(Cl)=C(Cl)C2(Cl)C1(Cl)Cl (stereo not drawn),inactive,–
CC(C)(C)c1ccccc1OP(=O)(Oc1ccccc1)Oc1ccccc1,–,28.3 µM (active)
